# Bioassay records (PubChem BioAssay)
# Many of the other results were omitted from the sample, so hits are more common in it than they were.
# Pf Dd2 growth = Plasmodium falciparum Dd2 growth inhibition | AID 1347417 | 120,000 tested, 4.3% active | P. falciparum Dd2 growth, SYBR Green, 72 h | Potency, µM (highest dose often 28.9 µM), inactives show top-dose activity, negative = inhibition, hits mostly inhibitors; active = well fitted inhibition curve with a large enough effect;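 note: plate controls were DMSO vehicle for no effect and reference drug for full effect; nearly all actives have a fitted effect of over 65% in size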
#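 Readout: SYBR Green fluorescence, 485 nm excitation, 535 nm emission, after ~16 h lysis at 37C. Before that, Dd2-infected red cells (2.5% hematocrit) grew 72 h with compound, 29 uM top final concentration.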
# The depositor's hits bear a star; i = inactive; [ ] = remark or other dose. Potency is the fitted concentration of half-maximal effect.
SMILES,Pf Dd2 growth
COCc1ncc(C)n1C1CCCNC1 (configuration not stated),-10%
CN(CC1CCOCC1)C(=O)Cc1cccc(Cl)c1,5%
CCOc1ccc(CNC(=O)CSc2cc(=O)n(CC)c3ccccc23)cc1,i
CCc1ccc(CN2C(=O)C3(CCOCC3)CC2c2nnnn2C(C)(C)C)cc1 (configuration not stated),-22%
CC(C)CCN1CCCC2(CNc3ccccc3[S+](=O)([O-])N2)C1 (configuration not stated),13µM*
CC(NC(=O)c1ccc(Cn2c(SCc3ccccc3)nc3cccnc32)cc1)c1ccccc1 (configuration not stated),14%
CC1=C[C@@H](CC#N)[C@H](C(C)C)C[C@H]1CC(=O)N1CCN(c2cnccn2)CC1,7.1µM*
CN1C[C@H](O)C[C@H]1c1nnc2n1CCN(C(=O)C1CCCCC1)CC2,10%
Cc1cc(C)cc(-c2ccc(CN)cc2)c1,11µM*
Cc1noc(C)c1-c1cc2c(cc(C)n2C)c(-c2ccc(CO)cc2)n1,i
O=C1CC(c2c(Cl)cccc2Cl)c2c(ccc3ccccc23)N1 (configuration not stated),i
Cc1nc2c(c(-c3ccc(O)cc3)n1)CN(C(=O)c1ccccc1)CC2,i
CCOC(=O)C1CCCN(C(=O)c2cc3c(Cl)nc4ccccc4c3s2)C1 (configuration not stated),-16%
O=[S+]([O-])(Nc1cccnc1)c1ccc2c(c1)OCCN(Cc1ccsc1)C2,-22%[44.1 µM]
COc1ccc(NC(=O)N2CCN(Cc3nc4ccc(C)cc4o3)CC2)cc1OC,30%
COc1cccc(N2CCN(C(=O)c3cc4n(n3)CC(c3ccc(Cl)cc3)OC4)CC2)c1 (configuration not stated),i
O=S(=O)(c1cccc(Cl)c1)c1nnn2c1nc(NC1CCCC1)c1sccc12,13µM*
CC(=O)c1ccc(NC(=O)c2nc3ccccc3nc2N2CCCCC2)cc1,i
CN(C)CCCOCC1(C)COc2ccc(C(=O)N3CCOCC3)cc2N1 (configuration not stated),46%[44.1 µM]
CCOC(=O)c1c(C)oc2nc(C)nc(NCC3CCN(Cc4cccc(Cl)c4)CC3)c12,-18%
COc1ccc(Cl)cc1NC(=O)Cn1c2ncccc2c(=O)n1-c1ccc(C)c(C)c1,13%
CN(C(=O)C1(N)CC1)C1CCCN(CCCc2ccccc2)C1 (configuration not stated),-26%
O=C1NC2(CCN(CC3CCCC3)CC2)COc2ccccc21,-10%[44.1 µM]
COC(=O)C(C)n1nnc2sc(-c3ccccc3)cc2c1=O (configuration not stated),2%
O=C1c2ccccc2-c2onc3c(NCCO)cc(NC4CCCCC4)c1c23,8.9µM*
SMILES,Pf Dd2 growth
O=C(c1ccc(-c2ncc3cnc(C4=CCOCC4)cn23)cc1)N1CCc2ccccc2C1,i
CCc1ccc(S(=O)(=O)c2c(C(=O)c3ccc(C)c(C)c3)cnc3ccccc23)cc1,4µM*
CCN1CCN(C(=O)C2CCCN(Cc3cccnc3)CCC(=O)NCC2)CC1 (configuration not stated),9%
CCc1ccc(OCC2c3cc(OC)c(OC)cc3CCN2C(=O)c2ccc(S(=O)(=O)N3CCCC3)cc2)cc1 (configuration not stated),11µM*
CC(C)CCN1CCC(N2CCN(S(=O)(=O)c3ccc(Cl)cc3)CC2)C1=O (configuration not stated),0%
Cc1cc(F)ccc1NC(=O)CN1C(=O)NC2(CCOCC2)C1=O,114%
Cc1cc(C)n(CCCNC(=O)c2cccc(C3CCNC3)c2)n1 (configuration not stated),-1%
CC(C)(C)C(=O)N1CCc2nc(-c3ccccc3)nc(-c3ccc(Cl)cc3)c2C1,5µM*
OCCCn1cnc(-c2ccccc2)c1-c1ccc(-c2ccn[nH]2)o1,-11%
COc1ccc(C(=O)N[C@@H]2CCC[C@@H]2C(=O)NCCCn2cccn2)cc1,11%
CC1=C[C@@H](CN(CC2CC2)CC2CC2)[C@H](C(C)C)C[C@H]1Cc1nc2ccncc2[nH]1,-1%[44.1 µM]
COc1ccccc1CC(=O)NCc1nnc2ccc(-c3ccc(C)c(C)c3)nn12,-23%
COc1ccc(CNC(=O)c2nn(C)c3c2CS(=O)(=O)c2ccccc2-3)cc1,44%[0.594 µM]
Cc1cccc(CN2C(=O)c3ccccc3Sc3ccc(C(=O)N4CCCC4)cc32)c1,14µM*
O=C(NC1CC1)c1ccccc1OC1CN(Cc2ccc(F)c(F)c2)C1,i
CCOC(=O)C1CCN(c2nc3ccccc3nc2Cl)CC1,i
CC(=O)N1CCN(C(=O)C[C@@H]2c3nc(-c4ccsc4)sc3C[C@@H]3[C@](C)(CO)[C@H](O)CC[C@]32C)CC1,-49%
CCN1CCN(C(=O)C2Cn3cccc3C(=O)N2)CC1 (configuration not stated),28%
Cc1noc(C)c1-c1cc(-c2cccc(N3CCOCC3)c2)cn2cncc12,6.3µM*
CN1CCC(C(=O)N2Cc3ccccc3CC3(CCN(Cc4ccccn4)C3)C2)CC1 (configuration not stated),-21%
Cc1c2cnn(-c3ccccc3)c(=O)c2c(C)n1CC(=O)Nc1ccccc1Br,34%
CC(C)CN1C(=O)CO[C@H](c2ccc(NC(=O)c3ccc(C(F)(F)F)cc3)cc2)[C@H]1CO,-11%
Cc1cn2nc(C(=O)N3CCC(NC(=O)Cc4ccc(Cl)cc4)CC3)cc2c(=O)[nH]1,2.5µM*
COc1cc(-c2nc3nc[nH]n3c2Nc2ccc(C(C)C)cc2)ccc1O,i
COc1ccc(C2C=C(c3ccccc3)Nc3nc(NC(=O)/C=C/c4ccc(Cl)cc4)nn32)cc1 (configuration not stated),10µM*
SMILES,Pf Dd2 growth
CCn1cc2c(n1)-c1c(oc(C(=O)Nc3cccc(C)c3C)c1C)CC2,3%
Cc1ccc(-c2cc(C(=O)N3CCN(S(=O)(=O)c4ccc(Br)s4)CC3)[nH]n2)cc1C,3%
CC1=Nc2cc(C(=O)NC3CCCC3)ccc2Sc2ccc(Cl)cc21,11µM*
COc1ccc(CC(=O)N2CCC3(C2)C(=O)N(CCc2ccccc2)c2ccccc23)cc1 (configuration not stated),-9%
COc1cc(OC)cc(C(=O)N2CCN(C(=O)COc3ccccc3)CC2)c1,16%
O=C(NCC1CN(Cc2ccncc2Cl)CC12CN(c1ccccc1)C2)C1CCOCC1 (configuration not stated),-26%
O=C(Cn1ccn2nc3c(c2c1=O)CCCC3)Nc1ccc2c(c1)OCCO2,14%
Cc1c(C(C)NC(=O)c2cc(C(C)C)[nH]n2)cnn1-c1ccccn1 (configuration not stated),0%
COc1ccc(-c2nc(C)nc3c2CCN(C(=O)c2ccc4c(c2)OCO4)CC3)cc1,i
CCOC(=O)Cc1cc(C(=O)Nc2ccc(Br)cc2)sc1-c1ccc(C)cc1,7.1µM*
CCOC(=O)c1c(NC(C)=O)c2c3c(sc2n1Cc1nc(-c2cccc(C)c2)oc1C)CCCC3,18%
CCN1c2cc(C(=O)Nc3ccc(OC)cc3)ccc2C(=O)N2CCCCCC21 (configuration not stated),i
O=C(NCCn1cccc1-c1nc(-c2ccc3c(c2)OCO3)no1)c1ccc(F)cc1,131%
CC(=O)N1CCC(Nc2cc(-c3ccc(Cl)cc3)nc3c(C)noc23)CC1,i
Cn1cccc1C(=O)N1CCC(n2cc(-c3nc(-c4ccccc4)no3)nn2)CC1,-11%
COc1ccc(C2Cn3cnc(C(=O)N4CCC(C(=O)NC5CCCCC5)CC4)c3CO2)cc1 (configuration not stated),10%
O=C1NCc2ccccc2CC12CCCN(Cc1ccc(F)cc1)C2 (configuration not stated),-25%
CCc1ccccc1NC(=O)N1c2ccccc2CC1c1nc(C2CC2)no1 (configuration not stated),i[5.79 µM]
CCN(CC)C(=O)[C@@H](C)C1CC[C@@]2(C)Cc3sc(Nc4c(Cl)cccc4Cl)nc3[C@@H](C)[C@@H]2[C@H]1O (some centres not stated),13µM*
